Measurements reported in PubChem BioAssay (EPA / NIEHS).
Results filed as inconclusive are left out. More than one record can exist for a structure, and the calls need not agree. Activity calls are given as the source filed them. The calls were made as follows, unless noted: active = hit-call score of the fitted dose curve at least 0.9, where 1 is the maximum; inactive = score below 0.9.

What was measured:
[1] = biological target: Retinoic acid receptor RXR-alpha (Homo sapiens) (UniProt P19793); experiment: OT_NURR1_NURR1RXRa_1440: Odyssey Thera (OT) 24-hour HEK293T Protein Complementation Assay for Nurr1/retinoid X receptor (RXR) (AID 2283386; active = hit-call score of the fitted dose curve at least 0.9, where 1 is the maximum)
Summary of the method: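 Fluorescence PCA read-out; HEK293T; 24 h post-dose; bait/prey fused to reporter fragments; gain-of-signal fit vs DMSO negative control.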

[2] = biological target: Peroxisome proliferator-activated receptor gamma (Homo sapiens) (UniProt P37231); experiment: OT_PPARg_PPARgSRC1_0480: Odyssey Thera (OT) 8-hour Protein-Complementation Assay for Peroxisome Proliferator-activated Receptor Gamma / SRC-1 Co-activator (AID 2283387; active = hit-call score of the fitted dose curve at least 0.9, where 1 is the maximum;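 also: nuclear to cytoplasmic split Venus YFP fluorescence ratio reporting PPARg SRC-1 interaction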)
Summary of the method: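 Read-out: 488 nm N/C fluorescence ratio from complemented Venus YFP fragments, ≥350 cells per image, gain-of-signal fitted against DMSO baseline. Fusions of PPARg/SRC-1 with IFP1/IFP2 expressed transiently in HEK293T; compounds applied 8 h.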

[3] = biological target: Peroxisome proliferator-activated receptor gamma (Homo sapiens) (UniProt P37231); experiment: OT_PPARg_PPARgSRC1_1440: Odyssey Thera (OT) 24-hour Protein-Complementation Assay for Peroxisome Proliferator-activated Receptor Gamma/ SRC-1 Co-activator (AID 2283388; active = hit-call score of the fitted dose curve at least 0.9, where 1 is the maximum;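 also: nuclear to cytoplasmic ratio of reconstituted Venus YFP fluorescence in fixed imaged cells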)
Summary of the method: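 Cells carrying the PPARg/SRC-1 fragment-complementation reporter receive compound for 24 hours, are fixed and counterstained with Draq5, then imaged. Increased nuclear relative to cytoplasmic YFP fluorescence above DMSO baseline indicates binding activity.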

[4] = CEETOX_H295R_OHPREG: CeeTox H295R High-throughput Steroidogenesis Assay for OH-Pregnenolone (OHPREG) (AID 2283434); conditions: actives raise or lower the signal
Summary of the method: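 H295R, 10 uM forskolin pre-stim 48 h; test chemical 48 h, 0.1% DMSO final. MTBE extraction, reverse-phase C18 HPLC-ESI+ MS/MS of medium. Gain/loss vs DMSO; viability by MTT in same wells.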

[5] = CEETOX_H295R_OHPROG: CeeTox H295R High-throughput Steroidogenesis Assay for OH-Progesterone (OHPROG) (AID 2283435); conditions: actives raise or lower the signal;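 as to AC50: 17alpha-hydroxyprogesterone secreted into medium measured by HPLC-MS/MS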
Summary of the method: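 HPLC-MS/MS quantification of 17alpha-hydroxyprogesterone secreted by H295R cells after 48 h chemical exposure, following 48 h 10 uM forskolin prestimulation. Gain or loss of signal fitted relative to DMSO. Viability checked by MTT in the same wells.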

[6] = CEETOX_H295R_PROG: CeeTox H295R High-throughput Steroidogenesis Assay for Progesterone (PROG) (AID 2283442); conditions: actives raise or lower the signal
Summary of the method: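 Measured analyte is progesterone secreted by H295R cells at 48 h of chemical treatment, following 10 uM forskolin priming. Quantitation used HPLC-MS/MS against a 7-point standard curve; cytotoxicity was checked by MTT absorbance.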

[7] = read-out: Tumor necrosis factor receptor superfamily member 6 (Homo sapiens) (UniProt P25445); experiment: LTEA_HepaRG_FAS: Life Technologies and Expression Analysis (LTEA) Assay for Fas cell surface death receptor (FAS) using HepaRG (AID 2283447); conditions: mRNA level, 48 h; actives raise or lower the signal
Summary of the method: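 Differentiated HepaRG cells in serum-free induction medium were exposed 48 h to 8 half-log concentrations up to 100 uM in 0.5% DMSO, in duplicate. FAS mRNA was measured by qRT-PCR normalised to ACTB, GAPDH and POLR2A; bidirectional fit versus DMSO.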

[8] = read-out: Fatty acid synthase (Homo sapiens) (UniProt P49327); experiment: LTEA_HepaRG_FASN: Life Technologies and Expression Analysis (LTEA) Assay for Fatty Acid Synthase (FASN) using HepaRG (AID 2283448); conditions: mRNA level, 48 h; actives raise or lower the signal;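 as to AC50: differentiated human HepaRG liver cells in serum-free induction medium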
Summary of the method: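 HepaRG, 48 h exposure, 8-pt half-log series top 100 uM, 0.5% DMSO vehicle, duplicates. Readout: FASN transcript by Fluidigm qRT-PCR; housekeeping-normalized; bidirectional curve fit vs DMSO baseline.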

[9] = read-out: Cyclin D2 (CCND2), CCND2 (gene 894); experiment: LTEA_HepaRG_CCND2: Life Technologies and Expression Analysis (LTEA) Assay for Cyclin D2 (CCND2) using HepaRG (AID 2283449); conditions: mRNA level, 48 h; actives raise or lower the signal;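 also: CCND2 transcript measured by TaqMan qRT-PCR and normalised to three housekeeping genes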
Summary of the method: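 HepaRG, 48 h dosing, 8-pt half-log curve from 100 uM, 0.5% DMSO; duplicate wells. Readout: CCND2 transcript by microfluidic qRT-PCR, housekeeping-normalised; bidirectional fit vs DMSO baseline.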

[10] = read-out: Cyclin Dependent Kinase Inhibitor 1A (CDKN1A), CDKN1A (gene 1026); experiment: LTEA_HepaRG_CDKN1A: Life Technologies and Expression Analysis (LTEA) Assay for Cyclin Dependent Kinase Inhibitor 1A (CDKN1A) using HepaRG (AID 2283450); conditions: mRNA level, 48 h; actives raise or lower the signal
Summary of the method: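 Gain or loss of CDKN1A transcript is scored by bidirectional fitting against 0.5% DMSO vehicle. Human HepaRG cultures receive chemicals for 48 h across an 8-point series peaking at 100 uM; expression comes from qRT-PCR.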

[11] = read-out: Cyclin D1 (CCND1), CCND1 (gene 595); experiment: LTEA_HepaRG_CCND1: Life Technologies and Expression Analysis (LTEA) Assay for Cyclin D1 (CCND1) using HepaRG (AID 2283451); conditions: mRNA level, 48 h; actives raise or lower the signal;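 as to AC50: differentiated human HepaRG liver cells in serum-free induction medium; TaqMan qRT-PCR transcript level normalised to ACTB GAPDH and POLR2A housekeeping genes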
Summary of the method: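 Expression change is measured by qRT-PCR in HepaRG cells after 48 h treatment across eight concentrations topping at 100 uM, with duplicate wells and DMSO (0.5%) serving as baseline for bidirectional fitting.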

[12] = read-out: catalase (CAT), CAT (gene 847); experiment: LTEA_HepaRG_CAT: Life Technologies and Expression Analysis (LTEA) Assay for catalase (CAT) using HepaRG (AID 2283452); conditions: mRNA level, 48 h; actives raise or lower the signal;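 as to AC50: TaqMan qRT-PCR signal normalized to ACTB GAPDH and POLR2A housekeeping genes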
Summary of the method: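 HepaRG cells in serum-free induction medium, 0.5% DMSO vehicle, exposed 48 h in duplicate over 8 half-log concentrations from 100 uM. CAT mRNA measured by qRT-PCR, normalized to ACTB, GAPDH, POLR2A; bidirectional fit versus DMSO.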

[13] = CEETOX_H295R_11DCORT: CeeTox H295R High-throughput Steroidogenesis Assay for 11-Deoxycortisol (11DCORT) (AID 2283432); conditions: actives raise or lower the signal;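 as to AC50: 11-deoxycortisol secreted into the medium measured by LC-MS/MS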
Summary of the method: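 H295R cells; 10 uM forskolin prestim 48 h; compound in 0.1% DMSO 48 h; media extracted with MTBE; 11-deoxycortisol by LC-MS/MS, 7-point standard curve; gain/loss vs DMSO baseline; viability by MTT in same wells.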

[14] = CEETOX_H295R_ANDR: CeeTox H295R High-throughput Steroidogenesis Assay for Androstenedione (ANDR) (AID 2283436); conditions: actives raise or lower the signal;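 also: human H295R adrenal cells exposed for 48 h with androstenedione measured in medium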
Summary of the method: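 48 h chemical exposure, H295R cells, DMEM/F12 + ITS+ and Nu-Serum. Medium androstenedione: MTBE extraction, C18 reverse-phase HPLC, ESI+ MS/MS. Fit bidirectional vs DMSO; MTT viability in same wells.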

[15] = CEETOX_H295R_CORTIC: CeeTox H295R High-throughput Steroidogenesis Assay for Corticosterone (CORTIC) (AID 2283437); conditions: actives raise or lower the signal;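 also: corticosterone secreted into medium quantified by mass spectrometry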
Summary of the method: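 48 h forskolin (10 uM) prestim, then 48 h chemical exposure, final DMSO 0.1%. Readout: corticosterone in medium by LC-MS/MS after MTBE extraction. Gain/loss fit vs DMSO; MTT viability in same wells.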

[16] = CEETOX_H295R_CORTISOL: CeeTox H295R High-throughput Steroidogenesis Assay for Cortisol (AID 2283438); conditions: actives raise or lower the signal;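 also: cortisol secreted into medium quantified by LC-MS/MS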
Summary of the method: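 Read-out: cortisol in culture medium by reverse-phase C18 HPLC with ESI-positive tandem MS, after MTBE liquid-liquid extraction. Cells: human adrenal H295R, forskolin-primed (10 uM, 48 h) before 48 h chemical exposure in 0.1% DMSO.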

[17] = CEETOX_H295R_DOC: CeeTox H295R High-throughput Steroidogenesis Assay for DOC (AID 2283439); conditions: actives raise or lower the signal
Summary of the method: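 Human adrenocortical H295R cells, passages up to 10, received 10 uM forskolin for 48 h before chemical addition. After another 48 h exposure in 0.1% DMSO, secreted DOC was measured by LC-MS/MS, with gain or loss fitted against DMSO controls.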

[18] = read-out: flavin-containing dimethylaniline monooxygenases 3 (FMO3), FMO3 (gene 2328); experiment: LTEA_HepaRG_FMO3: Life Technologies and Expression Analysis (LTEA) Assay for flavin-containing dimethylaniline monooxygenases 3 (FMO3) using HepaRG (AID 2283453); conditions: mRNA level, 48 h; actives raise or lower the signal;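 as to AC50: differentiated human HepaRG liver cells in serum-free induction medium; FMO3 transcript by TaqMan qRT-PCR normalized to ACTB GAPDH and POLR2A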
Summary of the method: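 Eight-point concentration-response in serum-free HepaRG cultures (top 100 uM, 0.5% DMSO, 48 h). Read-out: FMO3 mRNA level normalized to three endogenous control genes, fitted bidirectionally versus vehicle.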

Measured: AC50

Sequence of Peroxisome proliferator-activated receptor gamma (Homo sapiens) (P37231 whole entry, looked up, the tested form may be a part): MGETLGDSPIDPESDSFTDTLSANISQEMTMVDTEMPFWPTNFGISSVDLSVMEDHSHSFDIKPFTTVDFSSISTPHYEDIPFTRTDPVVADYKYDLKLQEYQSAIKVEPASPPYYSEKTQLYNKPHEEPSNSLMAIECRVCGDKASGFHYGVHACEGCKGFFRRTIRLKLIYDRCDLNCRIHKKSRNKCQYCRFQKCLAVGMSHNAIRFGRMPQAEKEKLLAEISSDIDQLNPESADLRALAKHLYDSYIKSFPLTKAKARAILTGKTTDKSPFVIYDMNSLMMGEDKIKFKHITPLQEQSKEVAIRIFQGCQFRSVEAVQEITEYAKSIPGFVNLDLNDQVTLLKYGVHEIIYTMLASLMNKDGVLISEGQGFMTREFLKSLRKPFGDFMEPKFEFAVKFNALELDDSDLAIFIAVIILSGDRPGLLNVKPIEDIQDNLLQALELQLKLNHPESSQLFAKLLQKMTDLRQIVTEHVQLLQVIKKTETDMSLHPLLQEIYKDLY
Sequence of Fatty acid synthase (Homo sapiens) (P49327 whole entry, looked up): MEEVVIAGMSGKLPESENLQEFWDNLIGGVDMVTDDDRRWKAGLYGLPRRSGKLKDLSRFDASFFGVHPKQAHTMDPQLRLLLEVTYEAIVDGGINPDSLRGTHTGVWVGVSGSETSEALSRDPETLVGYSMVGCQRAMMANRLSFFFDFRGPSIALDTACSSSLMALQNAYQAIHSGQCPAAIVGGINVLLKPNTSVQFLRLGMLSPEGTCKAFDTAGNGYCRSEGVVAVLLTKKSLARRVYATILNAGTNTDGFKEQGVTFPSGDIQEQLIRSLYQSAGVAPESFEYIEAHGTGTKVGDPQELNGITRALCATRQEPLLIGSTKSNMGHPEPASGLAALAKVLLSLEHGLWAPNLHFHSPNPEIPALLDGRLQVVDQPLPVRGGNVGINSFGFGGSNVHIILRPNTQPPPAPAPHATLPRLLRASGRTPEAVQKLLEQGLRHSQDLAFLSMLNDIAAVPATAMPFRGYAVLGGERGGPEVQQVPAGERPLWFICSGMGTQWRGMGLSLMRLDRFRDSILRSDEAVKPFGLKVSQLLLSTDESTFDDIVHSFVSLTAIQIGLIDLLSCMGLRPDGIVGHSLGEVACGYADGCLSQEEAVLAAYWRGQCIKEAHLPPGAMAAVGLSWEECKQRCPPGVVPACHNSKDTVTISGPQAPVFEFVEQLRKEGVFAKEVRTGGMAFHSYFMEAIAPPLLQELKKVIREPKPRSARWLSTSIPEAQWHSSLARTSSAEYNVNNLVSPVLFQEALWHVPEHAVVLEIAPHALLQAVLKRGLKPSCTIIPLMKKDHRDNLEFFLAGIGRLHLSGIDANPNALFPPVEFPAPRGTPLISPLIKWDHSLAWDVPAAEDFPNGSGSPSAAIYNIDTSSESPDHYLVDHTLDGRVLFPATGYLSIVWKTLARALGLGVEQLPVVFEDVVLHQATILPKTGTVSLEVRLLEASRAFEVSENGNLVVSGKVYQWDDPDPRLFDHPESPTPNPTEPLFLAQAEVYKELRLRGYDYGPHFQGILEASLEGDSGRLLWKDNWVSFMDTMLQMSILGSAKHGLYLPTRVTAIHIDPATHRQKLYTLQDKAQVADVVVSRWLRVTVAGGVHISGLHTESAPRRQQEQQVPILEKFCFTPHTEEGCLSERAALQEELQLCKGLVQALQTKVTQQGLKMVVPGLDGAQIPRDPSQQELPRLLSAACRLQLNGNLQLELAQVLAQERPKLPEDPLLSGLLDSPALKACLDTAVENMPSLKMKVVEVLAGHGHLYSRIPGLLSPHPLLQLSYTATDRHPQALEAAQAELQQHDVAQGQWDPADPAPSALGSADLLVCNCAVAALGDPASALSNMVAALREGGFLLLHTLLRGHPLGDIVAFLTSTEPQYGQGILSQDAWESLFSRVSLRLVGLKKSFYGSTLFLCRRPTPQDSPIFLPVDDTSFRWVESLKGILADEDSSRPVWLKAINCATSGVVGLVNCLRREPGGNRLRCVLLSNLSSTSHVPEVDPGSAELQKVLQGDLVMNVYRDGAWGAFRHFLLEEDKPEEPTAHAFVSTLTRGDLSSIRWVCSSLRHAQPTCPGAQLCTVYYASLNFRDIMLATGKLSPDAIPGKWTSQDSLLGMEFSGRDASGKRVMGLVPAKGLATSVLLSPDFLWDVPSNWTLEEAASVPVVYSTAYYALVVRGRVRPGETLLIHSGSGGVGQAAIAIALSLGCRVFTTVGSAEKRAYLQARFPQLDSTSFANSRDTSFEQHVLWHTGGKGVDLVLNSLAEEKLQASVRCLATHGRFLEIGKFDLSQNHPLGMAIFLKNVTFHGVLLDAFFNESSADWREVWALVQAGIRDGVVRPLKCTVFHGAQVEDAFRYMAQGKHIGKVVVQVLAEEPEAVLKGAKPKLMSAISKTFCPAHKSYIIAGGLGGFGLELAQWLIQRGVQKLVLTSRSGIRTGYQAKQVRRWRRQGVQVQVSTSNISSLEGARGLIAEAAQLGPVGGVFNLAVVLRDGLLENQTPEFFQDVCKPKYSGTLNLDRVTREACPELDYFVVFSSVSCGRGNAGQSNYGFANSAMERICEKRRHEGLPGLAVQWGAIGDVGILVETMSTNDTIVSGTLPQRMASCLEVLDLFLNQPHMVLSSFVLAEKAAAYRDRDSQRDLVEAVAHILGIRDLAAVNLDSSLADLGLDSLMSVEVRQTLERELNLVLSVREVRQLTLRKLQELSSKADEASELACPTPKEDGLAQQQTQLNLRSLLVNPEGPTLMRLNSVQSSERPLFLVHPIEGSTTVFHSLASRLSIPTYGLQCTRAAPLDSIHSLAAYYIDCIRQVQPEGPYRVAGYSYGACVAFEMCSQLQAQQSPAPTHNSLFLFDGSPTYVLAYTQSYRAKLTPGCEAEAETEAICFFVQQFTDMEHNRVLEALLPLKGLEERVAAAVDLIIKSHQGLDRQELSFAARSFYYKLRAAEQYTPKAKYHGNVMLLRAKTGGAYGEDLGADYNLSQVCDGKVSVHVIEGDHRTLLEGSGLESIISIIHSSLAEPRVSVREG
Sequence of Retinoic acid receptor RXR-alpha (Homo sapiens) (P19793 whole entry, looked up, the tested form may be a part): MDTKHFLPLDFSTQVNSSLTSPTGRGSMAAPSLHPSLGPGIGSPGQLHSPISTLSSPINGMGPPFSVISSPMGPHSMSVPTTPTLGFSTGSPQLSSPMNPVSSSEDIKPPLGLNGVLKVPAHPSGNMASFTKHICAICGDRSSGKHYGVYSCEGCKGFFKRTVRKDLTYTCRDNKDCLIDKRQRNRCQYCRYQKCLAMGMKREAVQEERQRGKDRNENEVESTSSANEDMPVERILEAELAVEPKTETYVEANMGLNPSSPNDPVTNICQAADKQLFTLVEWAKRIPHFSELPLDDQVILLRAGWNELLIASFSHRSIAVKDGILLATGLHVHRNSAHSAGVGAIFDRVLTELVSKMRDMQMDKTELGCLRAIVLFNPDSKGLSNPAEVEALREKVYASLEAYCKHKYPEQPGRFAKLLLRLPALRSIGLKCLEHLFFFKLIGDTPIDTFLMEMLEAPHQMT

CN(C)C(=O)Nc1cccc(C(F)(F)F)c1
active: [5] 52.6 µM
inactive: [1] | [2] | [3] | [4] | [6] | [7] | [8] | [9] | [10] | [11] | [12]

CN(C)NC(=O)CCC(=O)O
inactive: [1] | [2] | [3] | [4] | [5] | [6] | [8] | [9] | [10] | [11] | [12]

COc1cccc(C(=O)NN(C(=O)c2cc(C)cc(C)c2)C(C)(C)C)c1C
inactive: [1] | [2] | [3] | [4] | [6] | [7] | [8] | [9] | [10] | [11] | [12]

CCCSP(=O)(OCC)SCCC
inactive: [1] | [2] | [3] | [13] | [4] | [5] | [14] | [15] | [16] | [17] | [6] | [8] | [9] | [10] | [11] | [12]

C=C(C)[C@H]1Cc2c(ccc3c2O[C@@H]2COc4cc(OC)c(OC)cc4[C@@H]2C3=O)O1
active: [1] 22.2 µM | [8] 20.8 µM | [10] 1.41 µM | [11] 22.8 µM | [12] 1.75 µM | [18] 5.89 µM
inactive: [1] | [2] | [3] | [9]

CC(COc1ccc(Oc2ccccc2)cc1)Oc1ccccn1 (stereo unspecified)
inactive: [1] | [2] | [3] | [4] | [5] | [14] | [6] | [7] | [9] | [10] | [11] | [12] | [18]
active: [8] 30.5 µM

CCc1cccc(C)c1N(C(=O)CCl)C(C)COC (stereo unspecified)
inactive: [1] | [2] | [3] | [4] | [5] | [6] | [8] | [9] | [10] | [11] | [12]

CCOP(=O)(NC(C)C)Oc1ccc(SC)c(C)c1 (stereo unspecified)
active: [13] 24 µM | [4] 13.9 µM | [14] 50 µM | [17] 17.4 µM | [6] 32.2 µM
inactive: [1] | [2] | [3] | [15] | [16] | [7] | [8] | [10] | [11] | [12] | [18]
